In PubChem BioAssay (NCI):
The panel holds about 83,000 compounds, 20% with a hit somewhere; the sample as a whole holds those more often.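 Growth was measured after 48 h exposure to one concentration of compound in 96-well plates. Values under 10 count as active.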 Values without a mark were called inactive. Active and inactive are the calls of the source.

Experiments:
Assay in all cases: NCI-60 one-dose screen, 48 h (100 = growth as untreated, 0 = no growth, -100 = all killed)
Settings in all cases: 10 µM unless noted
NCI-H23 lung = tested on: NCI-H23 lung
NCI-H226 lung = tested on: NCI-H226 lung
NCI-H322M lung = tested on: NCI-H322M lung
HOP-62 NSCLC = tested on: HOP-62 NSCLC
NCI-H460 lung = tested on: NCI-H460 lung
HOP-92 NSCLC = tested on: HOP-92 NSCLC
NCI-H522 lung = tested on: NCI-H522 lung
A549/ATCC NSCLC = tested on: A549/ATCC NSCLC
786-0 renal = tested on: 786-0 renal
COLO 205 colon = tested on: COLO 205 colon

Structure (SMILES)	growth (NCI-H23 lung)	growth (NCI-H226 lung)	growth (NCI-H322M lung)	growth (HOP-62 NSCLC)	growth (NCI-H460 lung)	growth (HOP-92 NSCLC)	growth (NCI-H522 lung)	growth (A549/ATCC NSCLC)	growth (786-0 renal)	growth (COLO 205 colon)
COc1cccc(NC(=O)c2sc3nc4c(cc3c2N)CN(Cc2ccccc2)CC4)c1	81.2%	57.2%	74%	31.4%	45.6%	42.1%	68%	62.1%	37.2%	78.6%
O=C(CO[N+](=O)[O-])Nc1ccc(C(=O)/C=C/c2ccc(Cl)cc2)cc1	5.49% (active)	81.7%	71.5%	94.1%	84.9%	66.8%	38.7%	67.6%	75%	36.1%
C(=N\Nc1ccccn1)/c1ccccn1	12.1%	16%	15.7%	19.2%	7.9% (active)	79.1%	-9.71% (active)	12.2%	-41.9% (active)	34.6%
CC1CN(Cc2ccco2)C(=S)N(c2ccccc2)C1=O (stereo not given)	108%	97.3%	99.4%	88.1%	98.5%	92.7%	92.9%	110%	103%	128%
CCCCN(CC)CCCCCCCCCCN1CCCc2cc(OC)ccc21	13.2%	103%	54.2%	106%	28.5%	31.8%	38.8%	91%	60.4%	83.4%
O=C1Nc2c(ccc(Cl)c2Cl)/C1=C/c1cc(Br)c(O)c(Br)c1	73.9%	78.5%	90.3%	79.1%	46.1%	67.1%	9.37% (active)	51.4%	74.6%	79.2%
COc1cccc(-c2nc3sccn3c2-c2ccnc(NCCCNS(=O)(=O)c3ccccc3)c2)c1	29.1%	32.6%	69.4%	62.2%	38.3%	42%	27.9%	29%	59.5%	37.7%
CS(=O)CCCCCN=C=S (stereo not given)	4.24% (active)	-8.26% (active)	1.21% (active)	-7.49% (active)	0.781% (active)	19.5%	-25.4% (active)	-0.774% (active)	9.82% (active)	-51.6% (active)
C=CCSc1nnc(-c2ccc(C(C)(C)C)cc2)n1-c1cccc(C(F)(F)F)c1	35.4%	44.7%	77.7%	67.3%	29.3%	28.9%	37.3%	21.2%	30.4%	41.1%
O=C1C2CC=CCC2C(=O)N1CNc1ccc(Cl)cc1 (stereo not given)	94.2%	90.5%	92.2%	86.4%	107%	62.9%	74.7%	93.6%	89.4%	115%
CN(C)c1ccc(/C=C(\C#N)c2nc3ccccc3s2)cc1	102%	101%	86.8%	116%	103%	104%	92.7%	105%	96.8%	123%
Cn1c(=O)c2c(ncn2CC[N+](C)(C)C)n(C)c1=O	99.9%	93.2%	101%	92%	109%	110%	80.7%	91.7%	108%	103%
COc1ccc2nc3cc(Cl)ccc3c(NCCNCC(O)CO)c2c1 (stereo not given)	23.6%	43.1%	20.6%	31.5%	0.301% (active)	13.1%	3.19% (active)	14.6%	29.3%	0.893% (active)
C[C@@]1(N2C(=O)OC[C@@H]2c2ccccc2)C(=O)N([C@H](CC(=O)N2CCC(N3CCCCC3)CC2)C(=O)NCc2cccc(C(F)(F)F)c2)[C@@H]1/C=C/c1ccccc1	78.8%	89.6%	72.8%	84.7%	2.37% (active)	64.4%	-9.84% (active)	54.6%	70%	-67.1% (active)
O=S(=O)(NCCCNc1cc(-c2cn(-c3ccccc3)nc2-c2ccccc2)ccn1)c1ccc(C(F)(F)F)cc1	58.7%	54.3%	66.8%	82%	50.7%	32.2%	72.1%	40.9%	29%	33.1%
COCCOc1ccc(-c2nc3ccc(-c4nc5ccc(N6CCN(C)CC6)cc5[nH]4)cc3[nH]2)cc1	-4.24% (active)	-8.04% (active)	17%	14.2%	35.9%	26.4%	-41.9% (active)	67.9%	26.8%	-10.9% (active)
OCC1C2C=CC(C2)C1CO (stereo not given)	108%	109%	114%	90.9%	121%	60.5%	97%	89%	101%	191%
CCOC(=O)c1c2c(n3ccc(NC(=O)CCN4CCCCC4)cc13)C(=O)c1ncccc1C2=O	-55.2% (active)	73.8%	-77.4% (active)	-74.5% (active)	-35.9% (active)	78.5%	5.07% (active)	-70.1% (active)	19.4%	-71.8% (active)
COc1cccc(-n2cc(-c3nc(Nc4cc(C)[nH]n4)c4ccccc4n3)nn2)c1	61.1%	49.9%	52.2%	50.2%	44.9%	35.8%	9.97% (active)	35.9%	51.4%	85.8%
Cc1ccc2c(c1)O/C(=C\c1cccc(OCC(=O)c3ccccc3)c1)C2=O	97.4%	93.6%	116%	90.3%	107%	75.2%	70.3%	81.6%	91.1%	101%
CC(=O)OC1Oc2cc(C)c(C)cc2-c2oc(=O)c(-c3cc4ccc(N(C)C)cc4oc3=O)cc21 (stereo not given)	46.9%	59.2%	78.9%	82%	65.4%	77.8%	60.5%	70.5%	74.1%	96.4%
C=C1CCC2C3(C)COC(c4cccc(Cl)c4)OC3CCC2(C)C1/C=C/C1=CCOC1=O (stereo not given)	38.2%	61%	90.2%	76.7%	36.2%	98.2%	57.8%	58.4%	65.9%	106%
CC/C=C\C[C@H](O)C/C=C1/C(=O)C=C[C@@H]1C/C=C\CCCC(=O)OC(C)C	-40.1% (active)	-39% (active)	-1.62% (active)	-44.2% (active)	0.788% (active)	-0.165% (active)	-54.2% (active)	-39.2% (active)	-50.8% (active)	-73.8% (active)
O=C1OC2C(I)C3CC2C1C3c1ccccc1 (stereo not given)	94.8%	105%	139%	88.9%	117%	93.7%	110%	110%	95.2%	125%
O=C(COCc1c(-c2ccccc2)no[n+]1[O-])Nc1ccc(C(=O)/C=C/c2ccc3c(c2)OCO3)cc1	101%	96.6%	113%	108%	112%	73.2%	140%	85.4%	113%	120%
COc1ccc(-c2nn(-c3ccccc3)cc2/C=C/C(=O)OCc2cn(-c3ccc(F)c(Cl)c3)nn2)cc1	72.6%	80.5%	92.1%	78.5%	96.7%	101%	65.2%	92.1%	101%	104%
CCOC(=O)Cc1cnn(C)c1NC(=O)c1ccc(Cl)cc1NC(C)=O	104%	98.6%	79.1%	96.4%	119%	91.4%	95.4%	103%	98.4%	110%
